aSyn rescue = qHTS of alpha-syn Inhibitors; Yeast expressing alpha-synuclein, growth rescue, BacTiter-Glo, 24 h; Potency, µM (top dose mostly 46.1 µM), without a hit: top-dose growth rescue (activation), most hits filed as activators; 0.14% of 370,000 active; also: % of control where 0% means no effect; nearly all actives have a fitted effect of over 65% in size
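Readout is rescue of growth in alpha-synuclein-expressing yeast, so inhibitors of toxicity appear as activators. Growth after 24 hr at 30 deg C in galactose medium is quantified by luminescence.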
Abeta rescue = qHTS for compounds that reverse cellular toxicity of Amyloid beta (A-beta) peptide in yeast: Primary Screen | yeast expressing A-beta42, growth rescue, OD600, 48 h; response scale: 0% DMSO, 100% iron-clioquinol control | Potency, µM (top dose mostly 46.1 µM), actives largely listed as activators | 0.063% of 410,000 active; also: nearly all actives have a fitted effect of over 55% in size
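Growth rescue measured by 600 nm absorbance after 48 h yeast culture at 30 C with compound. Values normalized between DMSO and an equimolar ferric chloride plus clioquinol control.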
TDP43 rescue = qHTS of TDP-43 Inhibitors; 1.8% of 410,000 active; TDP-43 expressing yeast growth rescue, BacTiter-Glo, 24 h; Potency, µM (doses to about 46.1 µM), inactives show at the highest dose growth rescue (activation), actives largely listed as activators; also: % of control where 0% means no effect; nearly all actives have a fitted effect of over 50% in size
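Readout is BacTiter-Glo luminescence of cell growth, so inhibitors register as activators. TDP-43-expressing yeast at OD600=0.02 in galactose medium, after raffinose pregrowth to mid-log, were incubated with compound for 24 hr at 30 deg C.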
FUS suppressor = qHTS for Suppressors of FUS Proteinopathy: Primary screen using FUS-linked yeast assay | AID 1347120, 2019 | Potency, µM (doses to about 76.6 µM), usual class: activators | S. cerevisiae FUS-expressing, growth rescue, OD600, 24 h | 0.24% of 390,000 active;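 also: plate controls were DMSO vehicle for no effect and reference control for full effect; nearly all actives have a fitted effect of over 55% in size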
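Read-out: OD at 600 nm after 24hr at 30C, reporting rescue of FUS-induced yeast toxicity. Cells at OD 0.005 in galactose (2%) minimal medium; compounds tested in a dilution series; CP55940 titration from 92uM final as control.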
An asterisk follows results filed as active; i = inactive; ? = inconclusive; . = no result given. The list is not random: actives were taken first. Their share in the collection is about 2.1%. Calls follow the shape of the dose curve; as a rule, active = well fitted curve in the direction sought with a large enough effect; inconclusive = small, poorly fitted or top-dose-only effect, or another doubt; inactive = no such curve, though single readings can be large; an effect the other way counts as inactive or inconclusive. Potency is read from the fitted curve at half-maximal effect.

SMILES	aSyn rescue	Abeta rescue	TDP43 rescue	FUS suppressor
CCCCNc1c(-c2ccc(OC)c(SC3CCCCC3)c2)nc2cnccn12	-44%	i	-23%	32µM*
CC(C)(C)N1C(=O)[C@H]2[C@@H](c3ccc(Br)cc3)N3C(=O)N(c4cccc(Br)c4)C(=O)[C@@]3(Cc3ccccc3)[C@H]2C1=O	1%	i	7%	5µM*
Cc1[nH]c2ccc(C(=O)N3CCN(c4ccc(F)cc4)CC3)cc2c1C	13%	i	14µM*	i
COc1ccc(Cl)cc1NC(=O)CN(C)CC(=O)Nc1ccc(Br)cc1	5%	i	22µM*	i
O=C(NC1CCCCCC1)C1CCC(CNS(=O)(=O)c2cccc3cccnc23)CC1 (stereo unspecified)	3%	.	.	.
CCNC(=S)NNC(=O)CSc1nc2ccccc2c(=O)n1-c1ccc(Cl)cc1	.	.	.	i
CSc1cccc(NC(=O)c2ccc3c(c2)CCCN3S(C)(=O)=O)c1	.	i	15%	?
O=C(Nc1cccc2c1[nH]c(=O)c1ccccc12)C(F)(F)F	-6%	i	15%	i
COc1ccc(CCNC(=S)Nc2cccc(C)c2C)cc1	?	i	?	.
COC(=O)c1ccc(N/C(=N/S(=O)(=O)c2ccccc2)c2ccccc2)cc1	2%	i	15%	.
C[C@H]1[C@@H](NC(=O)c2ccc(Cl)cc2)CC[C@@]23CCCN2C(=O)CCC[C@@H]13	.	.	.	i
CC(Oc1ccccc1)C(=O)Nc1ccc(C(=O)OCc2cc(=O)n3ccsc3n2)cc1 (stereo unspecified)	.	i	20µM*	?
CCOc1ccccc1N1CCN(C(=O)c2ccccc2)CC1	-3%	i	15%	i
O=C(N/N=C/c1ccncc1)c1ccccc1OCc1ccc(Br)cc1	26%	i	32µM*	i
OC[C@@H]1CN(Cc2ccccc2)C[C@H](n2cnc3c(N4CCN(c5ccccc5)CC4)ncnc32)O1	27%	i	17%	20µM*
Cc1ccc(N2C(=O)c3ccc(N)cc3C2=O)cc1	2%	i	0%	i
Cc1ccc2c(c1)c1c3n2CCN(C(=O)C2CC2)C3CCC1 (stereo unspecified)	2%	i	28µM*	i
O=C(Cc1ccc(Cl)cc1)Nc1ccc(Cl)cn1	-10%	i	15%	i
CC(C)S(=O)(=O)N1CCN(c2nc(-c3cccs3)nc3ccccc23)CC1	3%	.	.	.
CCOC(=O)N(O)c1ccc(C=Cc2ccccc2)cc1	-2%	i	14µM*	.
Oc1ccc(N=Nc2ccc3c(c2)OCCO3)c2cccnc12	20µM*	?	?	i
Cn1nc(-c2ccccc2)c(C(=O)Nc2ccc(C(F)(F)F)cc2)c1Cl	-7%	i	-2%	i
COc1cc2c(NC3CCN(C)CC3)nc(N3CCCN(C)CC3)nc2cc1OCCN(C)CCN(C)C	16%	.	.	.
Cc1sc2c(c1C)c(=O)n(-c1cccc(C(F)(F)F)c1)c(=O)n2Cc1ccc(F)cc1	.	i	-11%	i
Cc1nc2nc(SCC(=O)N(C)Cc3ccccc3)nn2c(C)c1Cc1ccccc1Cl	.	i	?	?
SMILES	aSyn rescue	Abeta rescue	TDP43 rescue	FUS suppressor
CCOc1ccccc1N=C1SCC(C)N1C(=O)C1CCN(c2ncnc3sc(C)c(C)c23)CC1 (stereo unspecified)	6%	i	20µM*	i
CCN(CCNC(=O)[C@H]1C=C(OC)C(=O)C[C@H](c2ccccc2)[C@H]1C)C(C)=O	.	.	.	i
C/C=C/C(=O)N1CCC(C(=O)NCC2COc3ccccc3O2)CC1 (stereo unspecified)	.	.	.	i
O=C(c1c(F)cccc1F)N1CCN(c2cccc(C(F)(F)F)c2)CC1	14%	i	16µM*	i
CCSc1nc(-c2ccc(OC)cc2)ccc1C#N	1%	i	16µM*	i
COc1cc(/C=C/c2cncc(/C=C/c3cc(OC)c(OC)c(OC)c3)c2)cc(OC)c1OC	0%	.	.	.
COc1ccc(-c2oc3cc(OC)c(O)c(OC)c3c(=O)c2OC)cc1O	-1%	i	22µM*	i
CCN(CC)c1ccc(C(=O)Nc2ccccc2)cc1[N+](=O)[O-]	4%	i	25µM*	i
Cc1cc(Cl)ccc1C1=CC(=O)C[C@H](c2ccc(F)cc2)C1	-10%	i	14µM*	i
Cc1cccc(NC(=O)c2ccc(C(=O)c3ccccc3)cc2)n1	-10%	i	?	i
Cc1ccc(C)c(NC(=O)c2nc(-c3ccccc3)n(-c3ccccc3)n2)c1	-17%	i	18µM*	?
Cc1cccc(Nc2nc(-c3ccc(F)c(C)c3)cs2)n1	-43%	?	14µM*	i
NNC(=O)c1ccc(CSc2cccc3cccnc23)cc1	-2%	i	3%	i
O=C(c1ccccc1F)N1CCN(S(=O)(=O)c2ccc3ccccc3c2)CC1	2%	i	35µM*	i
Cc1nc2c(OCc3cc(Cl)cc(Cl)c3)cccn2c1N(C)C(=O)CCC1CCCC1	-44%	i	35µM*	?
Cc1cc(C)c2nc(NC(=O)c3ccc(S(=O)(=O)N4CCCC4)cc3)sc2c1	1%	i	2%	i
O=C1NC[C@@H](c2ccccc2)OC(=O)[C@@H](Cc2ccc(F)cc2)CC/C=C/C[C@H]1CC(=O)N(CCO)Cc1ccccc1	13%	i	-6%	25µM*
CN(C)c1ccc(/C=C2\SC(N3CCCCC3)=NC2=O)cc1	0%	i	22µM*	i
COc1ccccc1-c1noc(-c2cccnc2)n1	4%	i	11µM*	i
Cc1ccccc1-c1nc(C(=O)NCC2CCCO2)cc2c1[nH]c1ccccc12 (stereo unspecified)	6%	i	10µM*	i
COc1cc2c(C(=O)N3CCN(c4cc(Cl)ccc4C)CC3)cn(CC(C)C)c(=O)c2cc1OC	.	i	6%	i
CCSC(=O)N1CCN(/[N+]([O-])=N/Oc2ccc([N+](=O)[O-])cc2[N+](=O)[O-])CC1	-60%	.	.	.
O=S(=O)(NCCc1ccccc1)c1cnc(Cl)c(Br)c1	13%	i	11µM*	.
COC1=CC(=O)c2nc(Cl)ccc2C1=O	?	i	13µM*	i
CCOc1ccc(OC(=O)c2cccnc2)cc1	0%	i	16µM*	i
C=Cc1ccc(Cn2c(C(=O)O)c(CNCc3cccs3)c3ccc(C)cc32)cc1	.	i	0%	?

Bioassay records deposited in PubChem BioAssay by National Center for Advancing Translational Sciences (NCATS).
